# Source: PubChem BioAssay (Tox21)
# Records with an inconclusive call do not appear. A number with no mark means an inactive call. Calls follow the shape of the dose curve; as a rule, active = well fitted cell-killing curve with a large enough effect in the repeat runs; inconclusive = weak or mixed curves, or effect the other way; inactive = flat fitted curve, though single readings scatter.
# Assay: qHTS RealTime-Glo MT Cell Viability Assay in HepG2 cells - 40 hour (AID 1224870); also: nearly all actives have a fitted effect of over 50% in size
# Conditions: RealTime-Glo luminescence; series mostly up to 76.8 µM; activity change, negative = cytotoxic: at the top concentration
# From the text: National Center for Advancing Translational Sciences [NCATS]
# NIH Chemical Genomics Center [NCGC]
# U.S. Environmental Protection Agency [EPA]
# National Institutes of Environmental Health Sciences [NIEHS]
# National Toxicology Program [NTP]
# U.S. Food and Drug Administration [FDA]
# Measure of cell viability is critical in the cell-base assay. Analysis of cell viability is necessary for the characterization of cell responses to cytotoxic drugs and environmental stress. A RealTime-Glo MT Cell Viability Assay to monitor cell viability in real time of continues cell culture during 40 hours of compound treatment was used to screen Tox21 10K library compounds in HepG2 cells. The RealTime-Glo MT Cell Viability Assay is a nonlytic, homogeneous, bioluminescent method to measure cell viability in real time using a simple, plate-based method. The assay involves adding NanoLuc luciferase and a cell-permeant prosubstrate to cells in culture. Viable cells reduce the proprietary prosubstrate to generate a substrate for NanoLuc luciferase. This substrate diffuses from cells into the surrounding culture medium, where it is rapidly used by the NanoLuc Enzyme to produce a luminescent signal. The signal correlates with the number of viable cells, making the assay well suited for cytotoxicity studies.
# Tox21 Assay Protocol Summary:
# The mixture of HepG2 cell suspension and reagents were dispensed at 600cells/6 ul/well in 1536-well tissue culture treated black solid bottom plates using a Multidrop dispenser. After the assay plates were incubated at a 37 C/5% CO2 incubator for 5 hours, 23 nL of compounds dissolved in DMSO, positive and negative controls was transferred to the assay plate by a pintool work station. The plates were incubated at 37 C for 40 hours. The luminescence intensity were measured at 0h, 8h, 16h, 24h, 32h and 40h time points using ViewLux plate reader during compound treatment.
# % is scaled to controls: 0 for no effect and ±100 for the full control effect.
row,Structure (SMILES),"activity change, negative = cytotoxic"
1,CCCCNCCCC,3.09%
2,C=O,-1.45%
3,CC(C)=CCCC(C)CCOC=O (stereo not given),0.0689%
4,CN(CCCN1c2ccccc2CCc2ccccc21)CC(=O)c1ccc(Cl)cc1,-10.2% [at 35.3 µM]
5,OCCN1CCN(CCO)CC1,-1.44%
6,CN1CCN(c2c(F)cc3c(=O)c(C(=O)O)cn4c3c2SCC4)CC1,3.26% [at 35.3 µM]
7,CN(C)C(=O)NC1(c2ccccc2)CCN(CCC[C@]2(c3ccc(Cl)c(Cl)c3)CCCN(C(=O)c3ccccc3)C2)CC1,-4.9% [at 15.8 µM]
8,CC(C)(C)C1CCCCC1=O (stereo not given),-0.194%
9,CCOC(=O)c1cc(=O)c2c(OCC(COc3cccc4oc(C(=O)OCC)cc(=O)c34)OC(=O)[C@@H](N)CCCCN)cccc2o1,-1.2% [at 35.3 µM]
10,OCC(CBr)(CBr)CBr,0.207%
11,CN(C)CC[C@@H](c1ccc(Cl)cc1)c1ccccn1,1.91% [at 35.3 µM]
12,CCCCNc1cc(C(=O)O)cc(S(N)(=O)=O)c1Oc1ccccc1,0.878% [at 35.3 µM]
13,CS(=O)(=O)c1ccc([C@@H](O)[C@@H](CF)NC(=O)C(Cl)Cl)cc1,4.25% [at 35.3 µM]
14,CC(C)CCCCCCc1ccc(OCCOCCO)cc1,0.596%
15,CC(CNC1CCCCC1)OC(=O)c1ccccc1 (stereo not given),-4.91% [at 35.3 µM]
16,CCC(=O)Nc1ccc(O)cc1,0.527% [at 35.3 µM]
17,CCCS(=O)c1ccc2nc(NC(=O)OC)[nH]c2c1 (stereo not given),-9.74% [at 35.3 µM]
18,CC1CN(c2ccccc2)NC1=O (stereo not given),0.15%
19,CCCCCCCCCCCCCCCCOP(=O)([O-])OCC[N+](C)(C)C,-1.01% [at 35.3 µM]
20,CC(C)CC(=O)OCc1ccccc1,5.89%

row,Structure (SMILES),"activity change, negative = cytotoxic"
1,CC1=C(O)C(=O)OC1C (stereo not given),3.2%
2,CC/C=C\CCOC(=O)C(C)C,1.5%
3,C=CCc1cc(OC)c(O)c(C(=O)NCCO)c1,-6.38% [at 35.3 µM]
4,CCC(=O)O[C@]1(C(=O)SCF)[C@H](C)C[C@H]2[C@@H]3C[C@H](F)C4=CC(=O)C=C[C@]4(C)[C@@]3(F)[C@@H](O)C[C@@]21C,-1.96% [at 35.3 µM]
5,CC(=O)OC1C2(C)CCC(C2)C1(C)C (stereo not given),-0.288%
6,CCN(CCCc1ccccc1)CCCc1ccccc1,-7.68% [at 35.3 µM]
7,CCc1cc(Cl)c(OC)c(C(=O)NC[C@@H]2CCCN2CC)c1O,1.02% [at 35.3 µM]
8,NNS(=O)(=O)c1ccc(Oc2ccc(S(=O)(=O)NN)cc2)cc1,-0.771%
9,CC(C)NCC(O)COc1ccc(CCOCC2CC2)cc1 (stereo not given),0.401% [at 35.3 µM]
10,COC(=O)c1ccc(OC)cc1,8.41%
11,Nc1ccc2ccccc2c1S(=O)(=O)O,-0.753%
12,CC1(O)CSC(C)(O)CS1 (stereo not given),0.0891%
13,CC(C)C(=O)OC/C=C/c1ccccc1,-1.97%
14,CCN(CC)CCOc1ccc(Cc2ccccc2)cc1,-9.86% [at 35.3 µM]
15,O=C1N(c2ccccc2)c2ccccc2C1(Cc1ccncc1)Cc1ccncc1,2.85% [at 35.3 µM]
16,CN1CCN(C2=Nc3ccccc3Oc3ccc(Cl)cc32)CC1,-1.3% [at 35.3 µM]
17,CN1CCN(C2=Nc3cc(F)ccc3Cc3ccccc32)CC1,-4.84% [at 35.3 µM]
18,CC1=C(CC(=O)O)c2cc(F)ccc2/C1=C\c1ccc(S(C)(=O)=O)cc1,-5.7% [at 35.3 µM]
19,CCCCC(=O)O[C@]1(C(=O)CO)[C@H](C)C[C@H]2[C@@H]3CCC4=CC(=O)C=C[C@]4(C)[C@@]3(F)[C@@H](O)C[C@@]21C,-3.96% [at 35.3 µM]
20,CCCNC(C)C(=O)Nc1c(C)csc1C(=O)OC (stereo not given),2.95% [at 35.3 µM]
